# Laboratory results published in the supplement of paper PMC6555819.
# How the values were obtained:
# Experiment in all cases: PBM binding z-score (relative to random genomic background probes); higher = stronger binding; sequences stand for … in GC…GCGATTGACAGCGTAGAATGAAGG
# [1] = tested on: FXR:RXRa (NR concentration 270 nM, RXRa partner concentration 90 nM)
# Procedure, shortened: (§1)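 Scanned fluorescence from custom Agilent 4×180K protein-binding microarrays was regression-normalized. Binding z-scores use random background probes as reference. Ligand-free nuclear receptor dimers were incubated on the arrays for 1 h and detected with antibodies against each partner (one per run).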
# [2] = tested on: LXRa:RXRa (NR concentration 270 nM, RXRa partner concentration 90 nM)
# Procedure, shortened: as §1
# [3] = tested on: LXRa homodimer (NR concentration 270 nM)
# Procedure, shortened: as §1
# [4] = tested on: LXRb:RXRa (NR concentration 270 nM, RXRa partner concentration 90 nM)
# Procedure, shortened: as §1
# [5] = tested on: LXRb homodimer (NR concentration 270 nM)
# Procedure, shortened: as §1
# [6] = tested on: PPARa:RXRa (NR concentration 270 nM, RXRa partner concentration 90 nM)
# Procedure, shortened: as §1
# [7] = tested on: PPARg:RXRa (NR concentration 180 nM, RXRa partner concentration 90 nM)
# Procedure, shortened: as §1
# [8] = tested on: PPARg:RXRa 270nM:90nM, anti-RXR (NR concentration 270 nM, RXRa partner concentration 90 nM)
# Procedure, shortened: as §1
# [9] = tested on: PPARg:RXRa 30nM:10nM, anti-RXR (NR concentration 30 nM, RXRa partner concentration 10 nM)
# Procedure, shortened: as §1
# [10] = tested on: PPARg:RXRa 90nM:30nM, anti-RXR (NR concentration 90 nM, RXRa partner concentration 30 nM)
# Procedure, shortened: as §1
# [11] = tested on: PPARg:RXRa DBDmut IVT, anti-RXR (DBD mutation: RXRa K156A/R161A, NR concentration 270 nM, RXRa partner concentration 90 nM)
# Procedure, shortened: as §1
# [12] = tested on: PPARg:RXRa IVT, anti-PPARg (NR concentration 270 nM, RXRa partner concentration 90 nM)
# Procedure, shortened: as §1
# [13] = tested on: PPARg DBDmut:RXRa IVT, anti-PPARg (DBD mutation: PPARg1 K132A/R137A, NR concentration 270 nM, RXRa partner concentration 90 nM)
# Procedure, shortened: as §1
# [14] = tested on: PPARg DBDmut IVT, anti-PPARg (DBD mutation: PPARg1 K132A/R137A, NR concentration 270 nM)
# Procedure, shortened: as §1
# [15] = tested on: PPARg homodimer (NR concentration 180 nM)
# Procedure, shortened: as §1
# [16] = tested on: PXR:RXRa (NR concentration 270 nM, RXRa partner concentration 90 nM)
# Procedure, shortened: as §1
# [17] = tested on: PXR homodimer (NR concentration 270 nM)
# Procedure, shortened: as §1
# [18] = tested on: RARa:RXR (NR concentration 270 nM, RXRa partner concentration 90 nM)
# Procedure, shortened: as §1
# [19] = tested on: RARa homodimer (NR concentration 270 nM)
# Procedure, shortened: as §1
# [20] = tested on: RARb:RXRa (NR concentration 270 nM, RXRa partner concentration 90 nM)
# Procedure, shortened: as §1
Sequence,PBM binding z-score [1],PBM binding z-score [2],PBM binding z-score [3],PBM binding z-score [4],PBM binding z-score [5],PBM binding z-score [6],PBM binding z-score [7],PBM binding z-score [8],PBM binding z-score [9],PBM binding z-score [10],PBM binding z-score [11],PBM binding z-score [12],PBM binding z-score [13],PBM binding z-score [14],PBM binding z-score [15],PBM binding z-score [16],PBM binding z-score [17],PBM binding z-score [18],PBM binding z-score [19],PBM binding z-score [20]
GATACAAGGTCAAGGCCAGAGTACGCGTATTGAT,7.16,5.44,1.37,4.03,0.481,5.49,5.86,5.56,2.28,4.41,3.92,4.69,1.01,0.226,2.18,3.85,0.847,4.27,0.975,5.35
CCTAGTTGGTCAAGGTCACCCACGCTATAGGTAC,4.05,3.51,2.14,3.51,0.583,4.14,2.93,3.43,1.1,2.35,1.97,3.64,0.717,1.37,4.86,4.16,2.4,4.82,3.27,4.16
TCTCGGAGGACACGTAAGGTCAGAGCTCGACATC,2.43,3.03,1.46,2.1,-0.238,2.29,0.563,1.42,1.78,1.58,1.32,0.521,0.00634,-0.877,1.75,3.15,0.734,3.13,0.0447,3.41
TTACCAAGGTGAAGGTCGTTGATCCCTCTGTAGA,2.37,2.03,-0.222,1.45,-0.739,2.55,3.15,3.94,2.09,3.67,1.59,3.45,1.02,-0.236,0.792,1.48,0.114,1.76,-0.599,2.28
GCAGACAGGTAAAACGCAGGTAACTCAGGGTGGC,-0.253,-0.37,-0.412,-0.448,-0.917,-0.183,0.515,-0.433,-0.834,-0.835,-0.691,-0.804,-1.23,-0.839,-0.847,-0.561,-0.484,-0.286,-0.674,-0.486
TTACCAAGGTGAGCTGAGGTCGTTGCTCCAACTC,1.27,1.21,-0.608,0.819,-1.17,1.42,-0.334,0.661,-0.351,0.141,1.08,2.12,-0.398,-1.21,-0.419,4.75,0.304,1.6,-0.876,1.74
TCATATAGGTAAACAGGTTAAAGTCCGTAAGTTA,0.775,1.24,0.749,1.34,0.393,2.69,2.85,3.9,4.25,3.91,4.76,4.3,1.02,1.02,1.31,1.29,0.911,1.79,1.77,0.998
GCTCCTAGGTCAACTGATGGTCAGCTAAAGCTCG,4.73,3.62,0.561,3.01,0.879,4.1,2.53,3.46,1.21,2.51,4.98,3.97,-0.903,0.266,2.06,2.28,-0.577,3.53,-0.186,4.35
CCTCGGAGCACAGAAGGTCAGAGCTGTCCGCTTT,1.68,2.17,0.231,1.21,-0.905,1.97,-0.336,0.536,-1.06,-0.433,0.355,-0.108,-1.25,-1.67,1.34,1.87,0.017,2.1,-0.245,2.62
TTACCAAGGTGAGCCGAGGTCGTTGATCCAACTC,2.53,1.33,-0.48,1.11,-1.11,2.19,0.623,1.32,-0.155,0.541,1.46,2.45,0.0524,0.067,-0.0527,4.95,0.39,1.95,-0.75,1.99
CAGCGTAGGTCAGGGCCAGTATAGGAGGAACGTT,1.79,1.23,-0.344,0.759,-1.03,2.46,0.896,0.918,-0.272,0.0961,0.838,1.03,-0.58,-1.66,0.304,0.605,-0.644,1.04,0.00652,3.43
GCTAGCACGCCATTTGGGTCACTCAATGACGGGC,-0.103,-0.15,-0.585,-0.179,-1.07,1.13,0.747,0.379,-0.294,0.152,0.446,1.27,-1.77,-1.29,-0.0391,0.0907,-0.533,0.592,-0.962,0.997
CTCGAAAGGTCGGTAGAGGTGAGTATACGGATAA,2.48,2.01,0.0371,1.32,-0.315,2.86,1.02,1.75,0.538,0.994,-0.427,1.32,-0.234,0.272,1.1,2.69,0.0204,2.63,0.416,3.13
TAGCCTAGGTCATGCGGGCCAGTATCGTGTCGGC,3.99,3.03,0.667,1.41,-0.226,3.06,1.67,2.29,0.00483,1.36,1.85,2.82,-0.0878,-0.59,0.211,1.41,-0.532,2,-0.99,3.49
GGAACGAGGGCATTCTAGTTGATAGCATGGCGAT,1.44,1.08,-0.665,0.264,-0.166,1.21,0.871,0.642,-0.247,0.231,3.02,2.04,-0.851,-0.214,-0.294,1.53,0.396,0.248,-0.43,1.58
